In PubChem BioAssay (NCATS) one finds Potency data, which are given here for 30 compounds.

Assay [1] is described as follows: qHTS for Inhibitors of the Functional Ribonucleoprotein Complex (vRNP) of Lassa (LASV) Arenavirus: LASV Primary Screen - GLuc reporter signal (AID 1347082; calls by dose curve; tested in HEK293 reporter line; also: nearly all actives have a fitted effect of over 60% in size). A general note: qHTS replaces the single test concentration by a dilution series.
Assay [2] can be described thus: qHTS for Inhibitors of the Functional Ribonucleoprotein Complex (vRNP) of Lassa (LASV) Arenavirus: Viability assay - alamar blue signal for LASV Primary Screen (AID 1347083; calls by dose curve; tested in HEK293 reporter line; also: nearly all actives have a fitted effect of over 80% in size).
Assay [3] is described as follows: qHTS for Inhibitors of the Functional Ribonucleoprotein Complex (vRNP) of Lymphocytic Choriomeningitis Arenaviruses (LCMV): Viability assay - alamar blue signal for LCMV Primary Screen (AID 1347085; calls by dose curve; tested in HEK293 reporter line; also: nearly all actives have a fitted effect of over 80% in size).
Assay [4] deals with Nucleoprotein (Lymphocytic choriomeningitis virus (strain Armstrong)) (UniProt P09992). Put plainly: qHTS for Inhibitors of the Functional Ribonucleoprotein Complex (vRNP) of Lymphocytic Choriomeningitis Arenaviruses (LCMV): LCMV Primary Screen - GLuc reporter signal (AID 1347086). Also: nearly all actives have a fitted effect of over 70% in size.

Structures are written as SMILES. Results filed as inconclusive are left out. The source made the active and inactive calls. Unless noted, calls follow the shape of the full dose curve.
Potency is read from the fitted curve at half-maximal effect.

Nucleoprotein (Lymphocytic choriomeningitis virus (strain Armstrong)), sequence (P09992 whole entry, looked up): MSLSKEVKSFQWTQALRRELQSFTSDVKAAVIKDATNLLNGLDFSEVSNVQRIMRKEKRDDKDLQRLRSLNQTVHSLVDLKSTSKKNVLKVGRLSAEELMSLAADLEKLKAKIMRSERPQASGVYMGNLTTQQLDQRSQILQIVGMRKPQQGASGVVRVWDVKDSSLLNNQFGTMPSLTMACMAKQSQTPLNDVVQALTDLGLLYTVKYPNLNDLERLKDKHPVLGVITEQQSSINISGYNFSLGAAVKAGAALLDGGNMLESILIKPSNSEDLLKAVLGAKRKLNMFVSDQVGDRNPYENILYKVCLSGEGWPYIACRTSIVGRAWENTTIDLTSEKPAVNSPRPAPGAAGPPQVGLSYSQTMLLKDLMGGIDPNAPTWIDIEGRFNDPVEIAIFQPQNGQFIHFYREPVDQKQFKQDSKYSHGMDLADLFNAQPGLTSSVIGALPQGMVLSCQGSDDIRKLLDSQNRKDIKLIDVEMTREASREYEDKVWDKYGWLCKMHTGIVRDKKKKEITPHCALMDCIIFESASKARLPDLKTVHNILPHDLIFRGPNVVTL

Turning to `NCCC(=O)O`, the Potency result in assay [1], in assay [2], in assay [3] and in assay [4] was “inactive” in each case.
Turning to `CC1C(=O)OC2C1CCC1(C)CCC(=O)C(C)C21` (stereo not given), the Potency result in assay [1], in assay [2], in assay [3] and in assay [4] was “inactive” in each case.
`OC(c1cc(C(F)(F)F)nc2c(C(F)(F)F)cccc12)C1CCCCN1` (stereo not given): the Potency entry in assay [1], in assay [2], in assay [3] and in assay [4] was “inactive” throughout.
Consider `CC12CCC3C(CCC4CC(O)CCC43C)C1CC(O)C2` (stereo not given), for which the Potency result in assay [1], in assay [2], in assay [3] and in assay [4] was “inactive” in each case.
Turning to `COc1cc(C(C)=O)cc(OC)c1O`, the Potency entry in assay [1], in assay [2], in assay [3] and in assay [4] was “inactive” in each case.
In the case of `CC(C)CCO`, the Potency result in assay [1], in assay [2], in assay [3] and in assay [4] was “inactive” throughout.
For `O=C1c2c(O)cc(O)cc2O[C@H](c2cc(O)c(O)c(O)c2)[C@H]1O`, the Potency result in assay [1], in assay [2], in assay [3] and in assay [4] was “inactive” each time.
Turning to `CCCCC/C=C/CC(=O)OC`, the Potency result in assay [1], in assay [2], in assay [3] and in assay [4] was “inactive” in each case.
With `CCCC(=O)OC/C=C(\C)CCC=C(C)C`, the Potency entry in assay [1], in assay [2], in assay [3] and in assay [4] was “inactive” in each case.
Consider `C=CCNC1=C2C[C@@H](C)C[C@H](OC)[C@@H](O)[C@@H](C)C=C(C)[C@H](OC(N)=O)[C@@H](OC)C=CC=C(C)C(=O)NC(=CC1=O)C2=O`, for which the Potency in assay [1] is 8.63 µM (active); in assay [2], 6.85 µM (active); in assay [3], 15.3 µM (active); in assay [4], 4.32 µM (active).
In the case of `CC1=CC=C(C(C)C)CC1`, the Potency entry in assay [1], in assay [2], in assay [3] and in assay [4] was “inactive” each time.
On to `Cc1cc(=O)c2c(O)c(O)ccc2o1`, for which the Potency result in assay [1], in assay [2], in assay [3] and in assay [4] was “inactive” each time.
`CCCCCCCCCCCCCC[C@@H](O)[C@@H](O)[C@@H](N)CO`: the Potency entry in assay [1], in assay [2], in assay [3] and in assay [4] was “inactive” each time.
On to `NCCC(=O)c1ccccc1N`, for which the Potency entry in assay [1], in assay [2], in assay [3] and in assay [4] was “inactive” throughout.
With `COC1=C(C)C(=O)O[C@]12C(=O)C(C)=C1CCCCN3[C@H]([C@@H]4C[C@H](C)C(=O)O4)CC[C@]132`, the Potency result in assay [1], in assay [2], in assay [3] and in assay [4] was “inactive” in each case.
As for `COC(=O)C1=CO[C@@H](C)[C@@H]2CN3CC[C@@]4(C(=O)Nc5ccccc54)[C@@H]3C[C@H]12`, the Potency result in assay [1], in assay [2], in assay [3] and in assay [4] was “inactive” each time.
For `COc1cc2c(c(OC)c1OC)-c1c(cc(OC)c(OC)c1OC)CC(C)C(C)C2` (stereo not given), the Potency result in assay [1], in assay [2], in assay [3] and in assay [4] was “inactive” throughout.
On to `O=C(O)[C@H]1O[C@H](Oc2cc3oc(-c4ccccc4)cc(=O)c3c(O)c2O)[C@H](O)[C@@H](O)[C@H]1O`, for which the Potency entry in assay [1], in assay [2], in assay [3] and in assay [4] was “inactive” each time.
On to `COc1cc(/C=C/c2ccc(O)cc2)cc(OC)c1`, for which the Potency entry in assay [1], in assay [2], in assay [3] and in assay [4] was “inactive” throughout.
On to `N[C@@H](CCCCNC(=O)CCCC[C@@H]1SC[C@H]2NC(=O)N[C@H]12)C(=O)O`, for which the Potency result in assay [1], in assay [2], in assay [3] and in assay [4] was “inactive” in each case.
For `CC12CCC(C1)C(C)(C)C2O` (stereo not given), the Potency entry in assay [1], in assay [2], in assay [3] and in assay [4] was “inactive” each time.
For `C[C@@H]1CCN(C(=O)CC#N)C[C@H]1N(C)c1ncnc2[nH]ccc12`, the Potency result in assay [1], in assay [2], in assay [3] and in assay [4] was “inactive” each time.
In the case of `CCCCCCCCCCCCCCCC`, the Potency result in assay [1], in assay [2], in assay [3] and in assay [4] was “inactive” in each case.
Consider `C[C@]12C[C@H](O)CC(CO)(CO)C1[C@H](O)C[C@@]13CC4[C@@H](CC12)[C@@]4(C)C3` (stereo not given in full), for which the Potency entry in assay [1], in assay [2], in assay [3] and in assay [4] was “inactive” each time.
For the compound `O=C(NCO)c1cccnc1`, the Potency entry in assay [1], in assay [2], in assay [3] and in assay [4] was “inactive” in each case.
On to `COc1ccccc1NC(C)=O`, for which the Potency result in assay [1], in assay [2], in assay [3] and in assay [4] was “inactive” in each case.
Turning to `COc1cc(N2CCN(C)CC2)ccc1Nc1nc(N)c(C(=O)c2c(Cl)cccc2Cl)s1`, the Potency entry in assay [1], in assay [2], in assay [3] and in assay [4] was “inactive” each time.
Turning to `OC[C@H]1O[C@H](OCc2ccccc2)[C@H](O[C@@H]2OC[C@@H](O)[C@H](O)[C@H]2O)[C@@H](O)[C@@H]1O`, the Potency entry in assay [1], in assay [2], in assay [3] and in assay [4] was “inactive” throughout.
Turning to `COc1c2c(c(C)c3c1C(=O)OC3)O[C@@]1(C)CC[C@@]3(O)C(C)(C)OC(=O)CC[C@]3(C)[C@H]1C2`, the Potency entry in assay [1], in assay [2], in assay [3] and in assay [4] was “inactive” each time.
In the case of `NCCC[C@H](N)CC(=O)N[C@H]1CNC(=O)[C@H]([C@H]2C[C@H](O)N=C(N)N2)NC(=O)C(=CNC(N)=O)NC(=O)[C@H](CO)NC(=O)[C@H](CO)NC1=O`, the Potency result in assay [1], in assay [2], in assay [3] and in assay [4] was “inactive” in each case.
